# Laboratory results taken from ChEMBL document CHEMBL4513141, “CO-ADD screening of NIH (USA) - Clinical Collection” (2021).
# Measured potencies and affinities stand elsewhere.
# Legend:
# [1] = tested on: Klebsiella pneumoniae; details: Concentration 20 uM; ASSAY_TEST Inhibition of Bacterial Growth; detection method Absorption (OD600); MEDIA CAMHB; plate type 384well; NBS; CORNING #3640; time 18 hr
# [2] = tested on: Candida albicans; details: 20 µM
# [3] = tested on: Cryptococcus neoformans; details: Concentration 20 uM; ASSAY_TEST Inhibition of Fungal Growth; detection method Resazurin; Absorption (OD600-OD570); plate type 384well; NBS; CORNING #3640
Compound,Inhibition [1] [%],Inhibition [2] [%],Inhibition [3] [%]
COc1ccc(CC2c3cc(OC)c(OC)cc3CC[N+]2(C)CCC(=O)OCCCCCOC(=O)CC[N+]2(C)CCc3cc(OC)c(OC)cc3C2Cc2ccc(OC)c(OC)c2)cc1OC.O=S(=O)(O)c1ccccc1 (configuration not stated),4.87,3.58,-0.33
Cl.c1ccc2c(c1)CCCC2C1=NCCN1 (configuration not stated) [TETRAHYDROZOLINE HYDROCHLORIDE],14.26,3.03,-3.23
COc1cc(C(=O)NC2CCCNC2)cc(OC)c1OC (configuration not stated) [TROXIPIDE],14.93,5.32,0.51
COc1ccc2cc([C@H](C)C(=O)[O-])ccc2c1.[Na+] [NAPROXEN SODIUM],13.03,9.05,-1.8
CN(C)CC[C@@H](c1ccc(Cl)cc1)c1ccccn1.O=C(O)/C=C\C(=O)O [DEXCHLORPHENIRAMINE MALEATE],21.61,2.45,-7.42
CC(=O)Nc1nnc(S(N)(=O)=O)s1 [ACETAZOLAMIDE],10.3,4.56,-2.97
Cc1ncc([N+](=O)[O-])n1CCO [METRONIDAZOLE],13.91,1.89,-8.47
COCC1=C(C(=O)OC(C)OC(=O)OC(C)C)N2C(=O)[C@@H](NC(=O)/C(=N\OC)c3csc(N)n3)[C@H]2SC1 (some centres not stated) [CEFPODOXIME PROXETIL],5.41,4.56,0.11
CC(Cc1ccccc1)(NC(=O)CN)c1ccccc1.Cl (configuration not stated) [REMACEMIDE HYDROCHLORIDE],8.63,4.18,-7.79
NNCCc1ccccc1.O=S(=O)(O)O [PHENELZINE SULFATE],6.23,4.34,-10.12
COC(=O)C1=C(C)NC(C)=C(C(=O)OC(C)C)C1c1cccc2nonc12 (configuration not stated) [ISRADIPINE],7.21,4.43,-5.25
CCC(=O)O[C@]1(C(=O)CCl)[C@@H](C)C[C@H]2[C@@H]3CCC4=CC(=O)C=C[C@]4(C)[C@@]3(F)[C@@H](O)C[C@@]21C [CLOBETASOL PROPIONATE],-2.85,0.73,4.34
CC(=O)OCC(=O)[C@@]1(O)CC[C@H]2[C@@H]3CCC4=CC(=O)CC[C@]4(C)[C@H]3C(=O)C[C@@]21C [CORTISONE ACETATE],12.5,1.99,-0.31
COc1cc2nc(N(C)CCCNC(=O)C3CCCO3)nc(N)c2cc1OC (configuration not stated) [ALFUZOSIN],-2.08,-0.8,-5.01
Cl.Nc1nc2ccc(OC(F)(F)F)cc2s1,11.2,2.98,-9.1
CC(=O)[C@H]1CC[C@H]2[C@@H]3C[C@H](C)C4=CC(=O)CC[C@]4(C)[C@H]3[C@@H](O)C[C@]12C [MEDRYSONE],12.23,1.89,-4.18
CN(CCOc1ccc(CC2SC(=O)NC2=O)cc1)c1ccccn1.O=C(O)/C=C\C(=O)O (configuration not stated) [ROSIGLITAZONE MALEATE],9.63,0.75,-9.6
Clc1ccc2c(c1)C(N1CCNCC1)=Nc1ccccc1O2 [AMOXAPINE],12.52,4.28,-1.42
CSc1nc2cc(Cl)c(Oc3cccc(Cl)c3Cl)cc2[nH]1 [TRICLABENDAZOLE],-0.37,7.82,-2.96
CC[N+](C)(CC)CCOC(=O)C(O)(c1ccccc1)C1CCCCC1.[Br-] (configuration not stated) [OXYPHENONIUM BROMIDE],20,2.42,-6.44
Cl.O.O=C1N(c2ccccc2)c2ccccc2C1(Cc1ccncc1)Cc1ccncc1,9.02,3.32,-6.67
CN1CCCC(n2nc(Cc3ccc(Cl)cc3)c3ccccc3c2=O)CC1.Cl (configuration not stated) [AZELASTINE HYDROCHLORIDE],-1,4.45,4.19
CC(=O)/N=c1/sc(S(N)(=O)=O)nn1C [METHAZOLAMIDE],3.3,3.37,-3.07
CC(=O)O[C@]1(C(C)=O)CC[C@H]2[C@@H]3C=C(C)C4=CC(=O)CC[C@]4(C)[C@H]3CC[C@@]21C [MEGESTROL ACETATE],7.28,5.92,-0.12
